Screens: PubChem, Broad Institute
DUX4 txn inh – DUX4-mediated transcription inhibition; 293T-iDUX4 ZSCAN4-Gaussia luciferase reporter, 24 h; hits give low values; activity change, negative = inhibition, % (test concentration not listed); 37,000 tested, 0.8% active; AID 1224904;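 active = mean inhibition of at least 10% in the main channel, exceeding the control channel by a set limit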;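 also: 0% = median of neutral control wells and -100% = median of positive control wells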
* marks the source's active call; other numbers are inactive results; ! = a repeat was not active. This is one part of a sample in which hits are shown more often than they occur.

For COc1ccc2c3c(n(C)c2c1)[C@@H](CO)N(C(=O)c1ccccc1)CC31CN(C(C)=O)C1 the results were DUX4 txn inh 12.
For COc1ccc(C#Cc2ccc3c(c2)[C@@H]2[C@@H](CCN2C(C)=O)[C@@H](CO)N3)cc1 the results were DUX4 txn inh 19.
N#Cc1cccc(-c2ccc(C3[C@@H]4CN(C(=O)c5ccncc5)C[C@H]3N4)cc2)c1 (stereo partly drawn) was read as DUX4 txn inh 1.
Screening COc1cccc(CN2[C@H](CO)[C@@H](c3ccccc3)C23CN(C(=O)C2CC2)C3)c1 returned DUX4 txn inh -6.
`CC=Cc1ccc2n(c1=O)C[C@@H]1[C@@H](CO)[C@H](C(=O)NCc3ccncn3)N(C(=O)C3CCCC3)[C@H]21` (mixture of isomers) gave DUX4 txn inh -2.
Screening CN(C)C(=O)c1ccc(-c2ccc(C3[C@@H]4CN(C(=O)Cc5ccncc5)C[C@H]3N4)cc2)cc1 (stereo partly drawn) returned DUX4 txn inh 16.
Screening C[C@H](NC(=O)C[C@H]1C=C[C@@H](NS(=O)(=O)c2cccc(F)c2)[C@H](CO)O1)c1ccccc1 returned DUX4 txn inh -7.
For OC[C@@H]1[C@@H](c2ccc(C#CC3(O)CCCC3)cc2)[C@H]2CN(Cc3ccccc3F)CCCCN12 the results were DUX4 txn inh 7.
Cc1ccc(-c2ccc(C3[C@@H]4CN(Cc5ccccc5)C[C@H]3N4)cc2)cc1 (stereo partly drawn) was read as DUX4 txn inh 6.
For OC[C@H]1[C@H](c2ccc(C#Cc3ccccc3F)cc2)[C@@H]2CN(Cc3cncnc3)CCCCN12 the results were DUX4 txn inh 1.
For COc1ccc2c3c([nH]c2c1)[C@@H](CO)N(Cc1ccccc1Cl)CC31CCN(C(=O)C2CC2)CC1 the results were DUX4 txn inh -21*.
COc1cccc(C#Cc2ccc3c(c2)[C@H]2[C@H](CCN2C(=O)c2ccc(F)cc2)[C@H](CO)N3)c1 was read as DUX4 txn inh -9.
Screening COc1ccc2c3c([nH]c2c1)[C@H](CO)N(S(C)(=O)=O)CC31CN(CC2CCOCC2)C1 returned DUX4 txn inh 15.
Screening CC(C)CC#Cc1ccc([C@@H]2[C@H](CO)N3CCCCN(S(=O)(=O)Cc4ccccc4)C[C@@H]23)cc1 returned DUX4 txn inh 2.
For COc1ccc2c3c([nH]c2c1)[C@H](CO)N(C(C)=O)CC31CCN(Cc2ccccc2Cl)CC1 the results were DUX4 txn inh -8.
Screening CC(=O)NC[C@@H]1[C@H](c2ccc(-c3cccc(F)c3)cc2)[C@H](CO)N1C(C)=O returned DUX4 txn inh -2.
Screening O=C(C[C@H]1CC[C@H]2[C@@H](COC[C@H](O)CN2Cc2cccc(Cl)c2)O1)N1CCCCC1 returned DUX4 txn inh -6.
For CCC(=O)N1CC[C@@H]2[C@@H](CO)N(C)c3ccc(-c4cccc(F)c4)cc3[C@@H]21 the results were DUX4 txn inh 10.
`O=C(Cc1ccccc1)N1CC[C@@H]2[C@@H](CO)Nc3ccc(-c4ccccc4F)cc3[C@@H]21` gave DUX4 txn inh 8.
For C[C@H](CO)N1C[C@H](C)[C@H](CN(C)Cc2ccc(-c3ccccc3)cc2)OCc2ccccc2-c2ccccc2C1=O the results were DUX4 txn inh -7.
`O=C(c1ccccc1)N1CC[C@@H]2[C@H]1c1cc(C#Cc3cccc(F)c3)ccc1N[C@@H]2CO` gave DUX4 txn inh -4.
Screening O=C(Cc1ccncc1)N1CC[C@@H]2[C@H](CO)Nc3ccc(-c4ccccc4F)cc3[C@@H]21 returned DUX4 txn inh -48*.
For CC(C)(O)C#Cc1ccc([C@H]2[C@H]3CN(Cc4ccccc4F)CCCCN3[C@H]2CO)cc1 the results were DUX4 txn inh 3.
C/C=C/c1ccc([C@H]2[C@H]3CN(C(=O)Nc4ccc(F)cc4)CC(=O)N3[C@H]2CO)cc1 was read as DUX4 txn inh 2.
Screening COc1ccc2c3c([nH]c2c1)[C@H](CO)N(Cc1cccc(Cl)c1)CC31CN(C)C1 returned DUX4 txn inh -7.
Screening Cc1noc(C)c1S(=O)(=O)N(C)C[C@@H]1Oc2ccc(NC(=O)c3ccncc3)cc2CC(=O)N([C@@H](C)CO)C[C@@H]1C returned DUX4 txn inh -4.
For COc1cccc(-c2ccc(C3[C@H]4CNC[C@@H]3N4S(=O)(=O)c3cn(C)cn3)cc2)c1 (stereo partly drawn) the results were DUX4 txn inh 14.
For CCS(=O)(=O)NCC[C@H]1CC[C@H](NC(=O)C2CCOCC2)[C@@H](CO)O1 the results were DUX4 txn inh -10.
For O=C(C[C@H]1CC[C@@H]2[C@H](COC[C@H](O)CN2C(=O)Nc2cc(Cl)cc(Cl)c2)O1)N1CCCCC1 the results were DUX4 txn inh 0.
COc1cccc(-c2ccc(C3[C@@H]4CN(S(=O)(=O)c5cn(C)cn5)C[C@H]3N4)cc2)c1 (stereo partly drawn) was read as DUX4 txn inh -34*!.
Screening N#Cc1cccc(-c2ccc([C@H]3[C@H]4CN(S(=O)(=O)c5ccccc5)CCCCN4[C@H]3CO)cc2)c1 returned DUX4 txn inh 3.
`Cc1ccccc1-c1ccc(C2[C@@H]3CN(S(=O)(=O)c4ccccc4C)C[C@H]2N3)cc1` (stereo partly drawn) gave DUX4 txn inh -36*!.
`O=C(C1CCCC1)N1C[C@@H]2N[C@H](C1)C2c1ccc(-c2ccncc2)cc1` (stereo partly drawn) gave DUX4 txn inh -28*!.
CN1CCCCN2[C@@H](CO)[C@H](c3ccc(C#Cc4ccccc4F)cc3)[C@@H]2C1 was read as DUX4 txn inh 2.
`COCCNC(=O)C[C@H]1C[C@H]2c3cc(NC(=O)Nc4ccccc4F)ccc3O[C@H]2[C@H](CO)O1` gave DUX4 txn inh -3.
Screening CN1C(=O)c2cc(NC(=O)c3cccc(F)c3)ccc2OC[C@H]2O[C@@H](CC(=O)N3CCc4ccccc4C3)CC[C@H]21 returned DUX4 txn inh -1.
For O=S(=O)(c1ccccc1)N1[C@@H]2CNC[C@H]1C2c1ccc(-c2cccnc2)cc1 (stereo partly drawn) the results were DUX4 txn inh -11*!.
For COCC(=O)N1[C@@H](CO)[C@@H](c2ccccc2)C12CN(C(=O)c1cccnc1)C2 the results were DUX4 txn inh 8.
O=C([C@@H]1[C@@H](CO)[C@@H]2Cn3c(ccc(/C=C/c4ccccc4)c3=O)[C@H]1N2)N1CCCCC1 was read as DUX4 txn inh -1.
`COc1cccc(CN2[C@@H]3CNC[C@H]2C3c2ccc(-c3ccc(C#N)cc3)cc2)c1` (stereo partly drawn) gave DUX4 txn inh 4.
Screening O=C(Nc1ccccc1)N1C[C@@H]2N[C@H](C1)C2c1ccc(-c2cccnc2)cc1 (stereo partly drawn) returned DUX4 txn inh -52*.
For Cc1cccc(-c2ccc(C3[C@@H]4CN(C(=O)Nc5ccccc5)C[C@H]3N4)cc2)c1 (stereo partly drawn) the results were DUX4 txn inh -2.
C[C@H](CO)N1C[C@H](C)[C@H](CN(C)CC2CC2)Oc2ncc(-c3cccc(C(=O)N(C)C)c3)cc2C1=O was read as DUX4 txn inh -1.
